Consider twelve sequences from PMC5700166.

In test [1] the target is T1, GST-Nv-NF-kB (Ser allele) (Nematostella vectensis, UniProt A7UNT2 2-411).
T1 sequence: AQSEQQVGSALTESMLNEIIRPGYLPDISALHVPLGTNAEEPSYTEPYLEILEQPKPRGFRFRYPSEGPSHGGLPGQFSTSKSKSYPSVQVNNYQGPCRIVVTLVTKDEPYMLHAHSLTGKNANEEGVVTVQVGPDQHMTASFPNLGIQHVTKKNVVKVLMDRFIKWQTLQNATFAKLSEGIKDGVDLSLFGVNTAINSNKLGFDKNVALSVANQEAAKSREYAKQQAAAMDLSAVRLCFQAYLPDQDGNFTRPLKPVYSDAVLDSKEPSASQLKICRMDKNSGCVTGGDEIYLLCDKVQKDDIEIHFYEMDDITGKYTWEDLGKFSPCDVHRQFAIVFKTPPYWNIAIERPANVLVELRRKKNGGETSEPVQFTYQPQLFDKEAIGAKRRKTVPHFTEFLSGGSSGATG
Kind of test: protein-binding microarray (PBM); PBM: ~300 nM protein, 6 mM HEPES pH 7.8, 80 mM KCl, 0.5 mM EDTA, 0.5 mM EGTA, 6% glycerol, 35 ng/ul poly-dIdC, 1% milk, 1 h, room temperature; Ap Aiptasia and Nv Nematostella (sea anemones) / Co Capsaspora / Aq Amphimedon (sponge) / Dm Drosophila / Hu human; RHD is the Rel homology domain; high values mean tight binding. The conditions noted are these: dsDNA, one strand shown.

In the next test the target is GST-Hu-p50 (Homo sapiens, UniProt P19838 7-356). The description is as above. The conditions noted are these: dsDNA, one strand shown.
Sequence of GST-Hu-p50 (P19838 7-356): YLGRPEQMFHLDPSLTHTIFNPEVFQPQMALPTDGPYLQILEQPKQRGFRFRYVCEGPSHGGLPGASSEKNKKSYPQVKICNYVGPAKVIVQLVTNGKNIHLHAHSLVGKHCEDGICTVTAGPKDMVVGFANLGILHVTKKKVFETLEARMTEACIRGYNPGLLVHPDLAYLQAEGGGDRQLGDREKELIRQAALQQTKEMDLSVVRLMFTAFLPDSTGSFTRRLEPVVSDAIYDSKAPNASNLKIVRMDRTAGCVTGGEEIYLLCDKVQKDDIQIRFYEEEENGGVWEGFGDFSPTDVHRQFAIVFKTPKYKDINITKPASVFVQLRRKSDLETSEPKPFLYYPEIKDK

In the case of “CCGATTAACATCACCCATGGGAATGATGTTAATCGGGTCTTGATTCGCTTGACGCTGCTG”, the binding signal in test [1] came to 1.02 z-score; in the test with GST-Hu-p50, 1.43 z-score.
On the same counts, the results for “CCGATTAACATCAGGGATTTCTATGATGTTAATCGGGTCTTGATTCGCTTGACGCTGCTG” are 3.11 z-score and 3.37 z-score.
For the sequence “CCGATTAACATCAGGAGTTTCCCTGATGTTAATCGGGTCTTGATTCGCTTGACGCTGCTG”, the binding signal in test [1] came to 4.67 z-score; with GST-Hu-p50 it was 4.81 z-score.
The corresponding values for “CCGATTAACATCAAGGAAAACCCTGATGTTAATCGGGTCTTGATTCGCTTGACGCTGCTG” are 1.6 z-score and 2.22 z-score.
In the case of “CCGATTAACATCATGGGGACGACTGATGTTAATCGGGTCTTGATTCGCTTGACGCTGCTG”, the binding signal was 2.44 z-score in test [1] and 2.41 z-score in the test with GST-Hu-p50.
The corresponding values for “CCGATTAACATCAGGGGACACCCTGATGTTAATCGGGTCTTGATTCGCTTGACGCTGCTG” are 3.12 z-score and 3.82 z-score.
On the same counts, the results for “CCGATTAACATCAGATGTCCCCCTGATGTTAATCGGGTCTTGATTCGCTTGACGCTGCTG” are 4.47 z-score and 3.96 z-score.
On the same counts, the results for “CCGATTAACATCAGGTATTCCCATGATGTTAATCGGGTCTTGATTCGCTTGACGCTGCTG” are 2.85 z-score and 1.73 z-score.
Consider “CCGATTAACATCAGAAATGGGAATGATGTTAATCGGGTCTTGATTCGCTTGACGCTGCTG”, for which the binding signal turned out to be 1.7 z-score in test [1] and 1.72 z-score in the test with GST-Hu-p50.
The corresponding values for “CCGATTAACATCAGGGAAATATATGATGTTAATCGGGTCTTGATTCGCTTGACGCTGCTG” are 5.62 z-score and 4.03 z-score.
The corresponding values for “CCGATTAACATCAGGGGTTTCCATGATGTTAATCGGGTCTTGATTCGCTTGACGCTGCTG” are 4 z-score and 4.95 z-score.
The corresponding values for “CCGATTAACATCAGGAACGCCCCTGATGTTAATCGGGTCTTGATTCGCTTGACGCTGCTG” are 1.92 z-score and 3 z-score.
